Test results as given in PubChem BioAssay (NCI).
Compounds without any hit were thinned out: in the full panel of roughly 79,000, 15% have a hit. Unmarked numbers belong to inactive results. Active and inactive are the calls of the source. No stated cut-off is given here; in the data, active means growth inhibition above about 70%; inactive means the rest.

Assays:
[1] = NCI Yeast Anticancer Drug Screen. Data for the rad50 strain (AID 155);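 further: 0% = growth of vehicle-only cultures of the same strain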; conditions: S. cerevisiae rad50 strain growth inhibition; at 50.0 µM; active compounds read high
In short: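 Relative growth inhibition (compound vs vehicle) was measured in yeast with a defined repair-gene alteration.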

[2] = NCI Yeast Anticancer Drug Screen. Data for the mec2-1 strain (AID 157); conditions: S. cerevisiae mec2-1 strain, at 50.0 µM, active compounds read high
In short: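 Mutant yeast (mec2-1) grown with compound; growth inhibition relative to vehicle control reported.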

[3] = NCI Yeast Anticancer Drug Screen. Data for the sgs1 mgt1 strain (AID 161);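 further: 0% = growth of cultures given vehicle only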; conditions: S. cerevisiae sgs1 mgt1 strain, at 50.0 µM, active compounds read high
In short: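 Yeast cells carrying a defined DNA-repair defect were exposed to test compounds. Growth inhibition was measured relative to vehicle-treated controls.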

[4] = NCI Yeast Anticancer Drug Screen. Data for the cln2 rad14 strain (AID 165);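 further: 0% = growth equal to vehicle treated cultures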; conditions: S. cerevisiae cln2 rad14 strain, at 50.0 µM, active compounds read high
In short: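 Readout is yeast growth inhibition versus vehicle-treated controls, using a strain with cln2 and rad14 alterations exposed to compound.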

[5] = NCI Yeast Anticancer Drug Screen. Data for the bub3 strain (AID 167); conditions: S. cerevisiae bub3 mutant strain, at 50.0 µM, active compounds read high
In short: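 Screening used yeast with an engineered genetic alteration affecting cell cycle control. Compound-exposed cultures were compared with vehicle cultures, and reduced growth was taken as inhibition.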

[6] = NCI Yeast Anticancer Drug Screen. Data for the mlh1 rad18 strain (AID 175); conditions: S. cerevisiae mlh1 rad18 strain growth inhibition; at 50.0 µM; active compounds read high
In short: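 Genetically defined yeast (DNA repair-deficient) exposed to compounds; growth inhibition determined relative to vehicle.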

SMILES | growth inhibition [1] | growth inhibition [2] | growth inhibition [3] | growth inhibition [4] | growth inhibition [5] | growth inhibition [6]
CC(C/C=C(/C=O)C(C)CC(C)(C)C)CC(C)(C)C (centres undefined) | 43.9% | 20.2% | 36.3% | -24.1% | 4.85% | 61.8%
O=C(Nc1ccc2ccccc2c1)c1ccc(Cl)cc1Cl | -12.1% | 14.2% | -0.7% | -2.85% | 2.45% | -14.8%
O=C1CC(N2C(=O)C3C4CCC(O4)C3C2=O)C(=O)N1 (centres undefined) | 2.45% | 18.2% | 1.3% | -0.6% | 7.95% | 6.45%
Nc1nc(-c2cccc(S(=O)(=O)O)c2)c([N+](=O)[O-])c(=O)[nH]1 | -10% | -8.05% | -15.7% | 10.2% | -24.6% | 17.6%
O=C(O)c1cc(O)[nH]c(=O)c1 | -12% | -105% | -22.6% | -48.5% | -26% | -16.2%
C[N+]1=CN(c2ccc(Cl)cc2)Cc2cc(Cl)ccc21 | 31.1% | -12.1% | 25.6% | 13.4% | 40.1% | 34%
CCCCCCCCCCCn1cnc2c(=S)nc[nH]c21 | 0.25% | 5.3% | -17.1% | 20.7% | -21.2% | -21.2%
CN(C)C=NCCN1CCOCC1 | 9.3% | 15.1% | 26.8% | 5.55% | -7.1% | -47.6%
N#CCC1C2CC3C(C2=O)C13 (centres undefined) | -0.6% | 5.85% | -2.2% | 22.4% | 4.65% | -39.8%
c1ccc(-c2nnsc2-c2ccccc2)cc1 | 17.5% | -4.35% | 27.6% | 10.8% | -3.9% | 20.4%
CCC1Cc2ccccc2OC1=O (centres undefined) | 10.9% | -3.6% | -1.95% | -7.7% | 7.9% | 1.55%
Cn1c(-c2ccccc2)nc(-c2ccccc2)[n+]1[O-] | 8.75% | -0.55% | 1.85% | 9.8% | 0.6% | 28.6%
c1ccc([P+](c2ccccc2)(c2ccccc2)C2c3ccccc3CCc3ccccc32)cc1 | 99.6% (active) | 99.8% (active) | 99.5% (active) | 99.5% (active) | 99.4% (active) | 99.6% (active)
O=C(NN(C(=O)c1ccc([N+](=O)[O-])cc1)c1ccccc1)c1ccc([N+](=O)[O-])cc1 | 3.1% | 14.2% | 14.1% | 21.4% | 12.8% | 13.2%
CCCCCCCCCCCCc1ccc(CS)cc1 | 40.9% | 36.3% | 54% | -1.7% | 51.3% | 32.6%
Cc1c(CN(C)C)ccc2ccccc12 | -6% | -6.05% | 3.95% | -34.4% | 0.6% | -8.95%
CC(Nc1cccc(Cl)c1)S(=O)(=O)O (centres undefined) | 8.05% | 5.7% | -8% | 26.4% | 2% | -0.25%
NCCCOCCO | -2.9% | -0.5% | -8.4% | 8.3% | 16.4% | 4.35%
CC(=O)Nc1ccc(-c2nnc(SCC(=O)Nc3ccc(C)cc3)o2)cc1 | -15% | -5.5% | -5.8% | 8.4% | -13.7% | -38.3%
COc1ccc(C(=O)c2ccc(Cl)cc2)c(O)c1OC | -5.85% | -6.55% | -1.7% | 3.9% | 19.4% | -9.4%

SMILES | growth inhibition [1] | growth inhibition [2] | growth inhibition [3] | growth inhibition [4] | growth inhibition [5] | growth inhibition [6]
COC(=O)c1ccc(C(=O)OC)c(NC(=O)CC(=O)c2ccc([N+](=O)[O-])cc2)c1 | 46.2% | 18.9% | 51.4% | 9.55% | -0.5% | 34.8%
Cc1ccc(/C=N/NC(=O)Cc2cccc3ccccc23)cc1 | -1.75% | 13.4% | 32.9% | -10.9% | 17.1% | 21.1%
NNC(=O)c1ccccc1O | 36% | 14.4% | 15.5% | -12.3% | 13.4% | 62%
N#Cc1c(-c2ccccc2)cc(-c2ccc(Cl)cc2)[nH]c1=S | 5.3% | 8.2% | -19.1% | 20.5% | 42.2% | 4.65%
O=C(/C(=N/O)c1ccc(Cl)cc1)c1ccccc1 | 99.5% (active) | 99.5% (active) | 99.4% (active) | 99% (active) | 99.3% (active) | 99.6% (active)
Cc1[nH]c2nccn2c(=O)c1CCCl | 10.2% | -14.7% | 9.6% | -13.2% | -13.6% | 7.1%
Cc1ccsc1C(=O)C(CC(=O)c1cccs1)c1ccsc1 (centres undefined) | -5.45% | -8.45% | -0.9% | 17.3% | 25.4% | 16.4%
O=C1NCC/C1=C\c1ccc(Cl)c(Cl)c1 | 9.4% | -12.4% | -10.3% | -17.6% | -7.7% | -13.5%
Cc1[nH]c2ccccc2c1C1=CC(=O)N(c2ccccc2)C1=O | -24.1% | -23.6% | 9.3% | 21.4% | -4.7% | -7.9%
CC1CC(=O)C(CCC#N)=C(O)C1 (centres undefined) | 4.85% | -14.2% | -8.15% | -9.9% | 5.55% | 4.95%
CC1OC(c2ccc(Cl)cc2)OC1C (centres undefined) | 16.4% | 20.9% | 10.9% | -31.6% | -5.7% | 10.7%
Nc1c(Cl)ncnc1Nc1cccc(C(F)(F)F)c1 | 9.9% | 38.4% | 53.1% | 10.1% | 41.6% | 66.5%
Cc1ccc(C(=O)CSC2=NCCN2)cc1Cl | -9.75% | -21.8% | -12.6% | -2.2% | -11.9% | 19.2%
Cc1cccc(/C=C(\C#N)C(=O)c2ccccc2)c1 | -10.6% | 15.3% | -13.6% | 5.75% | -5.25% | 21.2%
O=c1cc(-c2ccccc2)[nH]c2[nH]n(-c3ccccc3)c(=O)c12 | 8.55% | 14.2% | 24.8% | -10.2% | -9.55% | 16.4%
Nc1ccn(CCO)c(=O)n1 | -3.95% | 2.05% | -23.2% | -0.8% | -5.3% | -7.95%
CCCCN(CC)CCNc1cc(C)nc(/N=C(\N)Nc2ccc(Cl)c(Cl)c2)n1 | 95.8% (active) | 85% (active) | 96.3% (active) | 29.1% | 76.5% (active) | 92.5% (active)
BrCc1ccc(C[P+](c2ccccc2)(c2ccccc2)c2ccccc2)cc1 | 26.3% | 15.3% | 16.2% | 7% | 29.2% | 28.4%
CN1C(=O)N/C(=C\c2ccc(S(=O)(=O)NN)cc2)C1=O | 4.05% | 9.6% | 24.7% | 11.7% | -18.8% | 39.2%
